From ChEMBL document CHEMBL1157539, “Thousands of chemical starting points for antimalarial lead identification” (Nature, 2010)

Experiments:
Assay type in all cases: functional
Plasmodium falciparum [1] = test: GSK_TCMDC: Inhibition of Plasmodium falciparum 3D7 in whole red blood cells, using parasite LDH activity as an index of growth. Test compounds present at 2uM
Plasmodium falciparum [2] = test: GSK_TCMDC: Inhibition of Plasmodium falciparum Dd2 in whole red blood cells, using parasite LDH activity as an index of growth. Test compounds present at 2uM
HepG2 = test: GSK_TCMDC: Percent inhibition of human HepG2 cell line. Test compounds present at 10uM.

Question: With `O=C(O)C(F)(F)F.O=C1CCCN1CCCNCc1cccc(-c2cccc(-c3nc4cc(F)ccc4[nH]3)c2)c1` as the compound, how does the Inhibition (Plasmodium falciparum [1]) read?
Answer: Its Inhibition is 100%.

Question: And the Inhibition (Plasmodium falciparum [2])?
Answer: The Inhibition was 69%.

Question: What about the Inhibition (HepG2) of the same compound?
Answer: The Inhibition was 6%.

Question: Which Inhibition (Plasmodium falciparum [1]) does the source give for `Cc1cccc(NC(=O)Nc2ccc(I)c(OCCN(C)C)c2)c1C` here?
Answer: Its Inhibition is 96%.

Question: And the Inhibition (Plasmodium falciparum [2])?
Answer: Its Inhibition is 17%.

Question: And the Inhibition (HepG2)?
Answer: The Inhibition was 13%.

Question: How did the Inhibition (Plasmodium falciparum [1]) turn out when `CCCCCCOc1ccc(N2C(N)=NC(N)=NC2(C)C)cc1.Cl` was run?
Answer: The Inhibition was 98%.

Question: What about the Inhibition (Plasmodium falciparum [2]) of the same compound?
Answer: The Inhibition was 0%.

Question: What about the Inhibition (HepG2) of the same compound?
Answer: Its Inhibition is 5%.

Question: For `CC[C@H](C)CNC(=O)c1ccnc(-c2ccc(CN3CCC(N4CCCC4)CC3)cc2)c1.O=C(O)C(F)(F)F`, which Inhibition (Plasmodium falciparum [1]) is on record?
Answer: Its Inhibition is 99%.

Question: What about the Inhibition (Plasmodium falciparum [2]) of the same compound?
Answer: Its Inhibition is 84%.

Question: And the Inhibition (HepG2)?
Answer: The Inhibition was 13%.

Question: `Cc1ccc(CNC(=N)NC(=O)c2nc(Cl)c(NCc3ccc(Cl)cc3)nc2N)c(C)c1` was tested. Which Inhibition (Plasmodium falciparum [1]) did it give?
Answer: Its Inhibition is 100%.

Question: And the Inhibition (Plasmodium falciparum [2])?
Answer: Its Inhibition is 100%.

Question: What about the Inhibition (HepG2) of the same compound?
Answer: Its Inhibition is 28%.

Question: How did the Inhibition (Plasmodium falciparum [1]) turn out when `O=[N+]([O-])c1cccc(Nc2nccc(-c3cnn4ncccc34)n2)c1` was run?
Answer: The Inhibition was 87%.

Question: And the Inhibition (Plasmodium falciparum [2])?
Answer: Its Inhibition is 74%.

Question: And the Inhibition (HepG2)?
Answer: Its Inhibition is 33%.

Question: How did the Inhibition (Plasmodium falciparum [1]) turn out when `CCn1c(-c2nonc2N)nc2c(C#CC(C)(C)O)ncc(OCCNCCc3ccc(OC)cc3)c21.O=C(O)C(F)(F)F` was run?
Answer: Its Inhibition is 91%.

Question: What about the Inhibition (Plasmodium falciparum [2]) of the same compound?
Answer: The Inhibition was 44%.

Question: What about the Inhibition (HepG2) of the same compound?
Answer: The Inhibition was 4%.

Question: Which results are given for `CCN(CCN(C)C)Cc1ccc(-c2ccc(NS(=O)(=O)c3cccc4cccnc34)cc2)cc1.O=C(O)C(F)(F)F`?
Answer: Inhibition (Plasmodium falciparum [1]): 91%; Inhibition (Plasmodium falciparum [2]): 57%; Inhibition (HepG2): 16%

Question: `O=C(NCc1ccccc1)Nc1cccc(-c2cccc(-c3nc4cc(C(F)(F)F)ccc4[nH]3)c2)c1` was tested. Which Inhibition (Plasmodium falciparum [1]) did it give?
Answer: The Inhibition was 95%.

Question: And the Inhibition (Plasmodium falciparum [2])?
Answer: The Inhibition was 30%.

Question: And the Inhibition (HepG2)?
Answer: The Inhibition was 56%.

Question: How did the Inhibition (Plasmodium falciparum [1]) turn out when `COc1ccc2nccc([C@@H](O)CN3CCC(NCc4nc5ccc(F)cc5[nH]4)CC3)c2c1.O=C(O)C(=O)O` was run?
Answer: The Inhibition was 100%.

Question: What about the Inhibition (Plasmodium falciparum [2]) of the same compound?
Answer: The Inhibition was 4%.

Question: What about the Inhibition (HepG2) of the same compound?
Answer: The Inhibition was 20%.

Question: What does the source list for `COc1ccc(Nc2nc(NCc3cccc(NS(C)(=O)=O)c3)cc(-c3ccc(OC)cc3)n2)cc1`?
Answer: Inhibition (Plasmodium falciparum [1]): 84%; Inhibition (Plasmodium falciparum [2]): 5%; Inhibition (HepG2): 0%

Question: What does the source list for `NC1CCN(c2nc(NCCc3ccc(O)cc3)nc(NCc3ccccc3-c3ccc(C(F)(F)F)cc3)n2)CC1.O=C(O)C(F)(F)F`?
Answer: Inhibition (Plasmodium falciparum [1]): 100%; Inhibition (Plasmodium falciparum [2]): 72%; Inhibition (HepG2): 18%

Question: Which results are given for `Nc1cccc(CNCc2cccc(-c3ccc(-c4nc5ccccc5[nH]4)cc3)c2)c1.O=C(O)C(F)(F)F`?
Answer: Inhibition (Plasmodium falciparum [1]): 100%; Inhibition (Plasmodium falciparum [2]): 92%; Inhibition (HepG2): 0%

Question: For `CS(=O)(=O)c1ccc2c(c1)CCN(CCC1CCC(NC(=O)c3cc4cccc(Br)c4[nH]3)CC1)CC2` (stereo unspecified), which Inhibition (Plasmodium falciparum [1]) is on record?
Answer: Its Inhibition is 92%.

Question: What about the Inhibition (Plasmodium falciparum [2]) of the same compound?
Answer: The Inhibition was 7%.

Question: And the Inhibition (HepG2)?
Answer: The Inhibition was 27%.

Question: What does the source list for `COc1ccccc1Cn1ccnc1SCC(=O)Nc1cccc(C(F)(F)F)c1`?
Answer: Inhibition (Plasmodium falciparum [1]): 86%; Inhibition (Plasmodium falciparum [2]): 73%; Inhibition (HepG2): 0%

Question: How did the Inhibition (Plasmodium falciparum [1]) turn out when `CN1CCN(c2ccnc3ccc(NC(=O)Nc4ccccc4Br)cc23)CC1.Cl` was run?
Answer: Its Inhibition is 100%.

Question: And the Inhibition (Plasmodium falciparum [2])?
Answer: Its Inhibition is 95%.

Question: And the Inhibition (HepG2)?
Answer: The Inhibition was 4%.

Question: For `O=C(NCC1COc2ccccc2O1)c1cnc2c(c1)nc(-c1c[nH]c(-c3ccccc3)n1)n2CCSCc1c(F)cccc1Cl` (stereo unspecified), which Inhibition (Plasmodium falciparum [1]) is on record?
Answer: The Inhibition was 95%.

Question: What about the Inhibition (Plasmodium falciparum [2]) of the same compound?
Answer: The Inhibition was 10%.

Question: And the Inhibition (HepG2)?
Answer: The Inhibition was 6%.

Question: Which Inhibition (Plasmodium falciparum [1]) does the source give for `COCCCN=C(S)NN=C(C)c1ccccn1` here?
Answer: The Inhibition was 100%.

Question: What about the Inhibition (Plasmodium falciparum [2]) of the same compound?
Answer: The Inhibition was 99%.

Question: What about the Inhibition (HepG2) of the same compound?
Answer: Its Inhibition is 55%.

Question: Which results are given for `FC(F)(F)c1ccc2[nH]c(-c3ccc(-c4cccc(CNCCc5ccncc5)c4)s3)nc2c1.O=C(O)C(F)(F)F`?
Answer: Inhibition (Plasmodium falciparum [1]): 100%; Inhibition (Plasmodium falciparum [2]): 95%; Inhibition (HepG2): 20%

Question: For `CN1CCN(Cc2ccc(-c3ccc4c(Nc5cc(O)c(Cl)cc5F)ccnc4c3)o2)CC1`, which Inhibition (Plasmodium falciparum [1]) is on record?
Answer: The Inhibition was 100%.

Question: What about the Inhibition (Plasmodium falciparum [2]) of the same compound?
Answer: The Inhibition was 99%.

Question: What about the Inhibition (HepG2) of the same compound?
Answer: Its Inhibition is 2%.

Question: `O=C(C=Cc1ccc(Cl)c(Cl)c1)NCCCCCN1CCC(CCCNC(=O)c2sc3ccccc3c2Cl)CC1` was tested. Which Inhibition (Plasmodium falciparum [1]) did it give?
Answer: The Inhibition was 93%.

Question: What about the Inhibition (Plasmodium falciparum [2]) of the same compound?
Answer: The Inhibition was 40%.

Question: And the Inhibition (HepG2)?
Answer: The Inhibition was 99%.

Question: What does the source list for `CCc1c[nH]c2c(N3CCCC3=O)cc(C(=O)N[C@@H](Cc3ccccc3)[C@H](O)CNC(C)(C)CCCC(C)C)cc12.O=CO`?
Answer: Inhibition (Plasmodium falciparum [1]): 96%; Inhibition (Plasmodium falciparum [2]): 97%; Inhibition (HepG2): 22%

Question: Which results are given for `O=C(O)C(F)(F)F.O=S(=O)(NCCN1CCCC1)c1ccc(-c2cccc(CNCc3ccc(F)cc3)c2)cc1F`?
Answer: Inhibition (Plasmodium falciparum [1]): 97%; Inhibition (Plasmodium falciparum [2]): 36%; Inhibition (HepG2): 43%

Question: Which Inhibition (Plasmodium falciparum [1]) does the source give for `CCNC(=O)N1CCc2ccc(Oc3nc(NCc4ccccc4OC)ncc3C)cc2CC1.O=C(O)C(F)(F)F` here?
Answer: The Inhibition was 83%.

Question: What about the Inhibition (Plasmodium falciparum [2]) of the same compound?
Answer: Its Inhibition is 76%.

Question: What about the Inhibition (HepG2) of the same compound?
Answer: The Inhibition was 0%.

Question: For `COc1ccc2nc3cc(Cl)ccc3c(Nc3ccc(C(=O)O)cc3)c2c1.Cl`, which Inhibition (Plasmodium falciparum [1]) is on record?
Answer: The Inhibition was 94%.

Question: And the Inhibition (Plasmodium falciparum [2])?
Answer: The Inhibition was 95%.

Question: What about the Inhibition (HepG2) of the same compound?
Answer: The Inhibition was 0%.

Question: For `NCC1CCCN1Cc1cccc(-c2ccc(-c3nc4cc(C(F)(F)F)ccc4[nH]3)s2)c1.O=C(O)C(F)(F)F` (stereo unspecified), which Inhibition (Plasmodium falciparum [1]) is on record?
Answer: The Inhibition was 100%.

Question: And the Inhibition (Plasmodium falciparum [2])?
Answer: The Inhibition was 96%.

Question: What about the Inhibition (HepG2) of the same compound?
Answer: Its Inhibition is 17%.

Question: `CC(C)(C)c1ccc(OC(=O)c2ccc(NC(=O)N[C@@H](Cc3ccc(O)cc3)C(=O)NC3CCN(Cc4ccc(O)cc4)C3)cc2)cc1.O=C(O)C(F)(F)F` (stereo partly specified) was tested. Which Inhibition (Plasmodium falciparum [1]) did it give?
Answer: The Inhibition was 92%.

Question: And the Inhibition (Plasmodium falciparum [2])?
Answer: Its Inhibition is 67%.

Question: And the Inhibition (HepG2)?
Answer: The Inhibition was 0%.
